High-throughput results: PubChem, NMMLSC
In the library only some 1.2% were active in any assay of this set; here they are far more common.
RGS7-Gao = RGS7-Galphao binding modulators, primary screen, biochemical, multiplexed bead flow cytometry. Guanine nucleotide-binding protein G(o) subunit alpha (Homo sapiens), P09471. actives lie on both sides. binding response (% of control), % at 10 µM. 220,000 compounds, 0.35% hits. AID 1439, 2008; in the data active means binding response below about 49% or above about 150%; inconclusive means no clear call, values can overlap the other calls; inactive means in between;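 further: fluorescent Galphao held in activated GDP-AlF4 state binding bead-coupled RGS7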
Target sequence (P09471 whole entry, looked up): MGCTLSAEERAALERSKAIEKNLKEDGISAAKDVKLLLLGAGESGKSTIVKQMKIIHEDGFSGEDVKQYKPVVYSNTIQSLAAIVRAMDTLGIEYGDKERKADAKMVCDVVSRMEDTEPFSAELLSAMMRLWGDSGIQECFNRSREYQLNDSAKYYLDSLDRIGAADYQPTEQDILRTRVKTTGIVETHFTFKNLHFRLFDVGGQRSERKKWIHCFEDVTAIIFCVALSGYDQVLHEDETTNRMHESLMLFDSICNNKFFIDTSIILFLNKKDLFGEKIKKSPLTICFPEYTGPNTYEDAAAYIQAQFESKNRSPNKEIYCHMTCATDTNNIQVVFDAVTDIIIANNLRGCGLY
Avidin bead fluor = green autofluorescence of compounds with avidin beads – biophysical, 488/530 nm, flow cytometry, artefact control, profiling panel | compound fluorescence 488/530 nm; active compounds read high | fluorescence (KMESF) at 10 µM | 220,000 compounds, 0.38% hits; in the data active means fluorescence above about 47
RGS4-Gao reg = modulators of RGS4 binding to Galphao, primary screen, biochemical, multiplexed bead flow cytometry | 220,000 compounds, 0.33% hits | binding response (% of control), % at 10 µM | AID 1415, 2008 | Guanine nucleotide-binding protein G(o) subunit alpha (Homo sapiens), P09471 | actives lie on both sides; in the data active means binding response below about 49% or above about 150%; inactive means in between;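 further: fluorescent Galphao activated with aluminum fluoride binding bead-coupled RGS4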
GSH bead fluor = compound fluorescence on glutathione beads, profiling panel, artefact control, biophysical, 488/530 nm, flow cytometry. GSH beads flow cytometry, compound fluorescence 488/530 nm; active compounds read high. fluorescence (KMESF) at 10 µM. 190,000 compounds, 0.25% hits. AID 1776, 2009; in the data active means fluorescence above about 89;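 further: glutathione beads carrying GST-tagged Bcl family fusion proteins plus one bare bead set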
RGS8-Gao reg = RGS8-Galphao binding modulators, primary screen, biochemical, multiplexed bead flow cytometry. 220,000 compounds, 0.34% hits. response (percent of control binding), % at 10 µM. actives lie on both sides; in the data active means response below about 60% or above about 140%; inactive means in between;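 further: Galphao activated as the GDP aluminium fluoride complex binding bead-coupled RGS8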
RGS16-Gao HTS = modulators of RGS16 binding to Galphao, primary screen, biochemical, human proteins, multiplexed bead flow cytometry; Regulator of G-protein signaling 16 (Homo sapiens) + Guanine nucleotide-binding protein …; bead-based flow cytometry RGS16-Galphao binding, fluorescence; actives lie on both sides; binding response (% of control), % at 10 µM; 220,000 compounds, 0.38% hits; AID 1441, 2008;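 further: Galphao activated by GDP with aluminum fluoride before binding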
Target sequence (O15492 whole entry, looked up): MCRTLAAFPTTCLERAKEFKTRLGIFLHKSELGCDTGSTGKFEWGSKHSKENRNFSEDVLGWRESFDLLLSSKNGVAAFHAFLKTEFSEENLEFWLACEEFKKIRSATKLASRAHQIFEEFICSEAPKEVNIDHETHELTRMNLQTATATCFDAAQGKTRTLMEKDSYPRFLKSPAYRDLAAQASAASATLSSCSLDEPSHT
Target sequence (P09471 whole entry, looked up): as the sequence (P09471 whole entry, looked up) above
RGS-Gao = modulators of RGS–Galpha-o binding, primary screen, biochemical, multiplexed beads, flow cytometry, RGS4/7/8/16/19; 1,600 compounds, 99% hits; shares compounds with RGS16-Gao HTS; multiplexed bead flow cytometry; RGS4–Galpha-o binding response, % at 10 µM; AID 1504, 2009;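 further: fluorescently labeled Galpha-o bound to GDP with aluminium fluoride binding biotinylated RGS beads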
Biotin-avidin = disruption of biotin probe capture by avidin, counter-screen for RGS protein interaction modulators, biochemical, flow cytometry, bead-based; shares compounds with RGS16-Gao HTS; streptavidin beads, fluorescein-biotin binding; inhibition, % at 10 µM; 1,700 tested, under 10 active; AID 1783, 2009;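 active means inhibition above 50%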;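 further: median green fluorescence of gated singlet beads compared with DMSO control wells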
RGS8-Gao single = RGS8-Galphao binding modulators, confirmation, biochemical, multiplexed bead flow cytometry, single concentration; AID 1836, 2009; 1,700 compounds, 3% hits; binding response (% of control), % at 10 µM; bead-based flow cytometry RGS8-Galphao binding, fluorescence; actives lie on both sides; shares compounds with RGS16-Gao HTS; in the data active means binding response below about 72% or above about 130%; inactive means in between;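 further: Galphao activated as GDP AlF4 complex before binding bead RGS8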
RGS7-Gao single = RGS7-Galphao binding modulators, confirmation, biochemical, multiplexed bead flow cytometry, single concentration. shares compounds with RGS16-Gao HTS. response (percent of control binding), % at 10 µM. AID 1837, 2009. bead-based flow cytometry RGS7-Galphao binding; actives lie on both sides. 1,700 compounds, 7.8% hits; in the data active means response below about 75% or above about 130%; inactive means in between;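 further: fluorescent Galphao activated with GDP and aluminum fluoride binding bead-coupled RGS7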
RGS16-Gao conf = modulators of RGS16-Galphao protein binding, confirmation, biochemical, single concentration, multiplexed bead flow cytometry. 1,700 compounds, 4% hits. bead-based flow cytometry; actives lie on both sides. response (% of control binding), % at 10 µM. shares compounds with RGS16-Gao HTS; in the data active means response below about 74% or above about 130%; inactive means in between;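 further: Galphao activated as the GDP aluminium fluoride complex binding bead-coupled RGS16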
RGS4-Gao single = modulators of RGS4-Galphao protein binding, confirmation, biochemical, single concentration, multiplexed bead flow cytometry. actives lie on both sides. shares compounds with RGS16-Gao HTS. binding response (% of control), % at 10 µM. 1,700 compounds, 4% hits; in the data active means binding response below about 74% or above about 130%; inactive means in between
RGS19-Gao single = regulators of RGS19-Galphao binding, confirmation, biochemical, single point, multiplexed bead flow cytometry; shares compounds with RGS16-Gao HTS; bead-based flow cytometry RGS19-Galphao binding; actives lie on both sides; response (percent of control binding), % at 10 µM; 1,700 compounds, 5% hits; in the data active means response below about 50% or above about 160%; inactive means in between
Each line names hits and unclear results; the compound was inactive in the other large screens (follow-up assays come after a bar, where shown); [ ] = another dose, or the depositor's remark. Unless noted, how the calls were made is not given here.

O=C(Cc1csc(N2CCOCC2)n1)N/N=C/c1ccc(O)c(O)c1O	RGS7-Gao inconclusive, RGS8-Gao reg 57 | RGS-Gao 66 | Biotin-avidin inactive | RGS8-Gao single 72 | RGS7-Gao single 68 | RGS16-Gao conf 70 | RGS4-Gao single inactive | RGS19-Gao single 37
CCCn1c(=O)c(C(=O)NNS(=O)(=O)c2ccc(Cl)cc2)c(O)c2ccccc21	none
Oc1ccccc1-c1nc(/C=C/c2ccccc2)nn1-c1ccccc1	RGS16-Gao HTS 197[activator] | RGS-Gao 107 | Biotin-avidin inactive | RGS8-Gao single inactive | RGS7-Gao single inactive | RGS16-Gao conf inactive | RGS4-Gao single inactive | RGS19-Gao single inactive
O=C1NC(c2ccccc2)=C(c2ccccc2)C1=O	RGS8-Gao reg 140.2[activator] | RGS-Gao 116.4 | Biotin-avidin inactive | RGS8-Gao single inactive | RGS7-Gao single inactive | RGS16-Gao conf inactive | RGS4-Gao single inactive | RGS19-Gao single inactive
O=[N+]([O-])c1ccc(Sc2cccc[n+]2[O-])c2nonc12	RGS7-Gao inconclusive, RGS8-Gao reg 36, RGS16-Gao HTS 3.0 (no result: GSH bead fluor) | RGS-Gao 84 | Biotin-avidin inactive | RGS8-Gao single 52 | RGS7-Gao single inactive | RGS16-Gao conf 26 | RGS4-Gao single inactive | RGS19-Gao single 21
O=C1CCCc2ccccc2N1Cc1cccc(F)c1	none
CS(=O)c1ccccc1-c1nc(-c2cccc(Cl)c2)no1 (configuration not stated)	none
CC(C)(CNC(=O)c1ccc(S(=O)(=O)N2CCCC2)cc1)N1CCOCC1	none
S=C1NCN(Cc2cccnc2)CN1c1cccc2ccccc12	RGS7-Gao inconclusive, RGS4-Gao reg 26.3, RGS8-Gao reg 44.2 (no result: GSH bead fluor) | Biotin-avidin inactive | RGS8-Gao single inactive | RGS7-Gao single inactive | RGS16-Gao conf inactive | RGS4-Gao single inactive | RGS19-Gao single inactive
COc1ccccc1OCCCCOc1ccccc1C(C)=O	RGS7-Gao 7.4, RGS4-Gao reg 18, RGS8-Gao reg 15, RGS16-Gao HTS 6.0 | Biotin-avidin inactive | RGS8-Gao single inactive | RGS7-Gao single inactive | RGS16-Gao conf inactive | RGS4-Gao single inactive | RGS19-Gao single inactive
COc1ccc2cc(CCNC(=O)C3CCCC3)c(=O)[nH]c2c1	RGS8-Gao reg 146.6[activator] | RGS-Gao 110.8 | Biotin-avidin inactive | RGS8-Gao single inactive | RGS7-Gao single inactive | RGS16-Gao conf inactive | RGS4-Gao single inactive | RGS19-Gao single inactive
Cc1ccc(NCc2n[nH]c(=S)n2Cc2ccccc2)cc1Cl	RGS7-Gao 167[activator], Avidin bead fluor 65 | RGS-Gao 111 | Biotin-avidin inactive | RGS8-Gao single inactive | RGS7-Gao single inactive | RGS16-Gao conf inactive | RGS4-Gao single inactive | RGS19-Gao single inactive
O=c1cc[nH]c2ccc(OC(F)(F)F)cc12	RGS7-Gao inconclusive (no result: GSH bead fluor)
COc1ccc(C(=O)NNC(=O)CCn2nnc(-c3ccc(Cl)cc3)n2)cc1OC	none
Cc1cc(C)c(C#N)c(SCCS(=O)(=O)c2ccc(Cl)cc2)n1	RGS7-Gao inconclusive (no result: GSH bead fluor)
O=C(Cc1ccccc1)N/N=C/c1ccc[nH]1	RGS7-Gao inconclusive (no result: GSH bead fluor)
Cc1cccc(C(=O)OCC(=O)Nc2ccc(N3CCCCC3)cc2)c1O	none
COc1ccc(C2C(C#N)=C(C)NC3=C2C(=O)CC(C)(C)C3)c(OC)c1 (configuration not stated)	none
Cc1cccc(NC(=O)CCn2ccnc2C)c1	RGS7-Gao 16, RGS4-Gao reg 22, RGS8-Gao reg 14, RGS16-Gao HTS 13 | Biotin-avidin inactive | RGS8-Gao single inactive | RGS7-Gao single inactive | RGS16-Gao conf inactive | RGS4-Gao single inactive | RGS19-Gao single inactive
S=c1[nH]nc(-c2cc(-c3ccccc3)n[nH]2)n1/N=C/c1ccc(Br)s1	RGS7-Gao inconclusive (no result: GSH bead fluor)
CC(C)OC(=O)c1ccc(NC(=O)c2ccco2)cc1	none
COC(=O)c1ccccc1NS(=O)(=O)c1ccc(F)cc1	none
Cc1cc(C(=O)Nc2nc3c(C)cccc3s2)c(C)o1	RGS16-Gao HTS 17.5 | RGS-Gao 72.3 | Biotin-avidin inactive | RGS8-Gao single inactive | RGS7-Gao single inactive | RGS16-Gao conf inactive | RGS4-Gao single inactive | RGS19-Gao single inactive
COC(=O)c1cc(NC(=O)c2cccc(C(F)(F)F)c2)c(=O)oc1C	RGS7-Gao inconclusive
O=C(CCl)Nc1cc(S(=O)(=O)N2CCOCC2)ccc1N1CCOCC1	RGS7-Gao inconclusive
